Calls of active or inactive are those of the source.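 How the source made its calls, unless noted: active means inhibition of the reporter signal at or above 50%; inactive means inhibition below 50%.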
Experiments:
[1] = inhibitors of TNFa-induced NFkB p65 translocation, primary screen, imaging, HUVEC, MLSMR starter and 10KST1 sets (AID 438;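 active means inhibition above 20% together with a positive visual image hit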;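 further: compound added about 3h40 before a 20 min TNFalpha stimulation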;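 on inhibition: signal is the nuclear over cytoplasmic p65 intensity ratio per well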); conditions: HUVEC TNFa-induced p65 nuclear translocation; cell count: measured here: nuclei count (cytotoxicity indicator), at 2.08 µM; inhibition: at 2 µM, stronger effect = higher value, 0% TNFa-plus-vehicle, 100% no-TNFa wells
[2] = reduction of polyQ htt aggregates in cells – imaging, exon1htt(103Q)mCFP cells, high-content imaging, primary screen (AID 483;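 active means visual image review flags a hit and inhibition of aggregation exceeds 20%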;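 further: compound exposure lasted 3 days before fixation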;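 on nuclei count: percent of the per-plate median nuclei count of sample wells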); conditions: exon1htt(103Q)mCFP cell line, aggregate imaging, at 2 µM; inhibition of aggregation: stronger effect = higher value; nuclei count: measured here: cell count, toxicity
[3] = endothelial E-selectin expression blockers – imaging, HUVEC, immunofluorescence, MLSMR starter and 10KST1 sets, primary screen (AID 487;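 active means visually confirmed hit in the image check and inhibition above 20%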;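 on inhibition: signal is fraction of cell area covered by stained E-selectin grains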;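 on nuclei count: 100% = median nuclei count of all wells on the same plate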); conditions: HUVEC TNFalpha-induced E-selectin immunofluorescence imaging, at 2 µM; inhibition: stronger effect = higher value; nuclei count: measured here: cell number, toxicity
[4] = molecular target: Voltage-gated potassium channel subunit beta-2 (Rattus norvegicus) (UniProt P62483); experiment: inhibitors of rat Kvbeta2 reductase activity – biochemical, NADPH fluorescence, primary screen (AID 622;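 active means fluorescence slope higher than the sample average by over 3 SD, cut at about -0.22 in these data, passing the limit was not always enough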;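 further: slope of raw intensity against log time taken from 70 to 1610 s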); conditions: recombinant KvBeta, 4-cyanobenzaldehyde reduction, at 10 µM, stronger effect = higher value
[5] = molecular target: Voltage-gated potassium channel subunit beta-2 (Rattus norvegicus) (UniProt P62483); experiment: enhancers of rat Kvbeta2 NADPH turnover – biochemical, NADPH fluorescence, primary screen (AID 623;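 active means NADPH fluorescence slope more negative than the mean of all samples by about 3 SD, 99.7% confidence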;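 further: fluorescence intensity change per second fitted from 20 to 320 s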); conditions: Recombinant KvBeta, NADPH fluorescence decrease slope, 10 min; at 10 µM; stronger effect = lower value
[6] = molecular target: Alpha-2C adrenergic receptor (Homo sapiens) (UniProt P18825); experiment: compounds altering alpha2C-coupled GIRK flux – cell-based, HEK293 alpha2C/GIRK1/2, thallium flux, primary screen (AID 624;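 active means fluorescence slope after compound addition differing from the mean of all screened samples at 99.7% confidence, in either direction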;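 further: slope of fluorescence ratio to pre-addition baseline per second over 15 to 24 s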); conditions: thallium flux BTC fluorescence, at 10 µM, actives lie on both sides
[7] = blockers of RIG-like receptor reporter activation – cell-based, Sendai virus stimulus, luciferase, 10K MLSCN set, TLR/RLR signaling modifier project, primary screen (AID 602276;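 active means inhibition at or above 50% at 10 µM; inactive means inhibition below 50%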;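 further: firefly luciferase from ISG56 promoter only with Renilla not read in this screen; 0% = Sendai virus plus DMSO and 100% = medium plus DMSO without virus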); conditions: HEK293 RL24 IRF3 luciferase reporter, at 10 µM, stronger effect = higher value
[8] = TLR3 IRF3 reporter activation blockers – cell-based, poly I:C stimulus, luciferase, 10K MLSCN set, primary screen (AID 602277); conditions: HEK293-TLR3 RL24 IRF3 luciferase reporter, at 10 µM, stronger effect = higher value

Chain of Alpha-2C adrenergic receptor (Homo sapiens) (P18825 whole entry, looked up): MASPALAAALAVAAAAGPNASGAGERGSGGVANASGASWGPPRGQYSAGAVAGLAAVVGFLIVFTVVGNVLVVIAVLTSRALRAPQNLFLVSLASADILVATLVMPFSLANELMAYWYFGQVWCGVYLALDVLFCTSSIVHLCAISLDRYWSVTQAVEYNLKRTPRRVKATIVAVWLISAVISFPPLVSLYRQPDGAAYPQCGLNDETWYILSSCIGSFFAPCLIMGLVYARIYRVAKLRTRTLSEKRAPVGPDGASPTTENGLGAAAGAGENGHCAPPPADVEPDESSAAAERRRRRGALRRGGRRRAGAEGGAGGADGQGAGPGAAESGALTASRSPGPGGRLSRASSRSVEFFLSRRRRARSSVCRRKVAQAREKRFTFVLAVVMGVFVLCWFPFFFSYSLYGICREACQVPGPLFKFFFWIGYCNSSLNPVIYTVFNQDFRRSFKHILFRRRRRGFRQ
Chain of Voltage-gated potassium channel subunit beta-2 (Rattus norvegicus) (P62483 whole entry, looked up): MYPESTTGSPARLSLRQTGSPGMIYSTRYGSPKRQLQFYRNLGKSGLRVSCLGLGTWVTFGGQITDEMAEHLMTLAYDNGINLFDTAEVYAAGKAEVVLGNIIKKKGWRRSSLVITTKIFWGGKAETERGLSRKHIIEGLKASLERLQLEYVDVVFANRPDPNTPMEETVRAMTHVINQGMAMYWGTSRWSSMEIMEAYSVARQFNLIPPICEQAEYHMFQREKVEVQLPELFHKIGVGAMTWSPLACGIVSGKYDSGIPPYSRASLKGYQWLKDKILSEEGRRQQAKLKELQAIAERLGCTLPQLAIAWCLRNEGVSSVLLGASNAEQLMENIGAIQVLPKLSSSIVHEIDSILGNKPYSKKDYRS

Row | Compound | cell count [1] | inhibition [1] | inhibition of aggregation [2] | nuclei count [2] [%] | inhibition [3] | nuclei count [3] [%] | fluorescence slope [4] | NADPH fluorescence slope [5] | slope [6] | inhibition [7] | inhibition [8]
1 | COC(=O)c1cc(OC)c(OCc2cc(C(=O)OC)oc2C)c(OC)c1 | 753 | 1.5% (inactive) | -6.3% (inactive) | 106 | 32.8% (inactive) | 85.7 | -0.396 (inactive) | -6.5e-05 (inactive) | 0.00675 (inactive) | 17% (inactive) | 34.7% (inactive)
2 | O=C1C(C=NCCCn2ccnc2)=C(O)c2ccccc21 | 422 | 5.8% (inactive) | -8.1% (inactive) | 104 | -50.8% (inactive) | 113 | -0.589 (inactive) | -2.7e-05 (inactive) | 0.0063 (inactive) | 9.44% (inactive) | 37.1% (inactive)
3 | COc1ccc2[nH]c(=O)c(CN(Cc3cccs3)S(=O)(=O)c3cccc4nsnc34)cc2c1 | 510 | -4.2% (inactive) | -15.3% (inactive) | 110 | -68.8% (inactive) | 110 | -0.523 (inactive) | -0.000153 (inactive) | 0.00524 (inactive) | 8.33% (inactive) | 71.5% (active)
4 | O=c1c(-c2ccccc2)coc2c(CN3CCOCC3)c(O)ccc12 | 335 | -2.5% (inactive) | -6.5% (inactive) | 108 | -116% (inactive) | 129 | -0.0601 (active) | 4.4e-06 (inactive) | 0.00553 (inactive) | -3.14% (inactive) | 10.1% (inactive)
5 | CCN(CC)c1ccc(NC(=O)CN2C(=O)CC(C)(C)S(=O)(=O)c3ccccc32)c(C)c1 | 879 | 5.8% (inactive) | 30.2% (inactive) | 60.8 | -63.3% (inactive) | 125 | -0.465 (inactive) | -2.5e-05 (inactive) | 0.00659 (inactive) | 10.9% (inactive) | -2.32% (inactive)
6 | Cc1ccc2c(c1)C(O)(CC(=O)c1ccc3c(c1)OCO3)C(=O)N2 (stereo not drawn) | 671 | 9.5% (inactive) | -46.3% (inactive) | 93.9 | 16.8% (inactive) | 93.3 | -0.511 (inactive) | -5e-05 (inactive) | 0.00523 (inactive) | 0.102% (inactive) | 23% (inactive)
7 | CCc1ccccc1-n1c(SCC(=O)N2CCCC2)nnc1-c1ccccn1 | 484 | 2.5% (inactive) | -5.8% (inactive) | 116 | -11.2% (inactive) | 104 | -0.524 (inactive) | 5e-05 (inactive) | 0.00548 (inactive) | -2.19% (inactive) | 4.38% (inactive)
8 | O=C1c2ccccc2NC2CCCCCN12 (stereo not drawn) | 445 | -2.1% (inactive) | -11% (inactive) | 108 | 13.9% (inactive) | 110 | -0.417 (inactive) | 2.2e-05 (inactive) | 0.0068 (inactive) | -2.99% (inactive) | 4.91% (inactive)
9 | Cn1c(=O)[nH]c(=O)c2[nH]c(NCCCN3CCOCC3)nc21 | 572 | 4.8% (inactive) | 8% (inactive) | 92.2 | -36.4% (inactive) | 112 | -0.613 (inactive) | -1.9e-05 (inactive) | 0.00608 (inactive) | 9.97% (inactive) | 14.9% (inactive)
10 | CCOC(=O)c1[nH]c(CSc2nnc(-c3ccc(OC)cc3)o2)c(C(=O)OCC)c1C | 609 | 1.4% (inactive) | -12.6% (inactive) | 124 | -39.2% (inactive) | 119 | -0.304 (inactive) | -5.8e-05 (inactive) | 0.00625 (inactive) | 7.64% (inactive) | 24.1% (inactive)
11 | CCCCn1c(NCc2ccccc2O)nc2ccccc21 | 790 | -6.4% (inactive) | 14.4% (inactive) | 107 | -63% (inactive) | 120 | -0.567 (inactive) | -5.9e-06 (inactive) | 0.00728 (inactive) | 0.354% (inactive) | 25.3% (inactive)
12 | CCOC(=O)C1CCCN(CCC(C)c2ccccc2)C1 (stereo not drawn) | 469 | -2.7% (inactive) | 2.6% (inactive) | 92.9 | 25% (inactive) | 76.3 | -0.612 (inactive) | -4.1e-05 (inactive) | 0.00315 (inactive) | 14.2% (inactive) | 29.6% (inactive)
13 | O=C(Cn1nc(Cc2cccnc2)c2ccccc2c1=O)NCC1CCCO1 (stereo not drawn) | 461 | 6.1% (inactive) | 12.1% (inactive) | 69.2 | -96.1% (inactive) | 115 | -0.553 (inactive) | -2.6e-06 (inactive) | 0.00713 (inactive) | 11.5% (inactive) | 29.9% (inactive)
14 | COc1ccc(C(NC(=O)C(C)(C)C)NC(=O)C(C)(C)C)cc1 | 364 | 3% (inactive) | 0.4% (inactive) | 106 | -52.8% (inactive) | 102 | -0.618 (inactive) | -1e-05 (inactive) | 0.00914 (inactive) | 4.79% (inactive) | 9.47% (inactive)
15 | COc1ccc(OCCC(=O)NCc2ccccc2)cc1 | 694 | 0.4% (inactive) | 19.2% (inactive) | 91.9 | -93.5% (inactive) | 102 | -0.509 (inactive) | 9e-06 (inactive) | 0.00495 (inactive) | 4.97% (inactive) | 7.69% (inactive)
16 | COc1ccccc1NC(=O)c1oc2ccccc2c1NC(=O)c1cc(OC)c(OC)c(OC)c1 | 582 | -7.6% (inactive) | -17.1% (inactive) | 85.7 | 25.8% (inactive) | 60.4 | -0.36 (inactive) | -9.5e-06 (inactive) | 0.00886 (inactive) | 36% (inactive) | 65.9% (active)
17 | CCOc1ccc(NC(=O)CSc2nccn2C)cc1 | 309 | 15.3% (inactive) | 3.1% (inactive) | 106 | -28.1% (inactive) | 114 | -0.28 (inactive) | 1e-05 (inactive) | 0.00367 (inactive) | -18.3% (inactive) | -80.7% (inactive)
18 | CCC(C)C(=O)Nc1nc2c(s1)C(=O)CC(C)(C)C2 (stereo not drawn) | 612 | 6.9% (inactive) | -4.2% (inactive) | 102 | -8.8% (inactive) | 115 | -0.553 (inactive) | -2.6e-05 (inactive) | 0.00723 (inactive) | -7.18% (inactive) | -6.11% (inactive)
